Test results as given in the supplement of paper PMC3334620.
Whole data set: some 33,000 sequences, median “E-score (-0.5 to 0.5)” near -0.021, cut for the highest 2% near 0.32. The sample as a whole holds a higher share of the highest values than the screen did.

Target: T1, Zap1 (UniProt P47043)
T1 sequence: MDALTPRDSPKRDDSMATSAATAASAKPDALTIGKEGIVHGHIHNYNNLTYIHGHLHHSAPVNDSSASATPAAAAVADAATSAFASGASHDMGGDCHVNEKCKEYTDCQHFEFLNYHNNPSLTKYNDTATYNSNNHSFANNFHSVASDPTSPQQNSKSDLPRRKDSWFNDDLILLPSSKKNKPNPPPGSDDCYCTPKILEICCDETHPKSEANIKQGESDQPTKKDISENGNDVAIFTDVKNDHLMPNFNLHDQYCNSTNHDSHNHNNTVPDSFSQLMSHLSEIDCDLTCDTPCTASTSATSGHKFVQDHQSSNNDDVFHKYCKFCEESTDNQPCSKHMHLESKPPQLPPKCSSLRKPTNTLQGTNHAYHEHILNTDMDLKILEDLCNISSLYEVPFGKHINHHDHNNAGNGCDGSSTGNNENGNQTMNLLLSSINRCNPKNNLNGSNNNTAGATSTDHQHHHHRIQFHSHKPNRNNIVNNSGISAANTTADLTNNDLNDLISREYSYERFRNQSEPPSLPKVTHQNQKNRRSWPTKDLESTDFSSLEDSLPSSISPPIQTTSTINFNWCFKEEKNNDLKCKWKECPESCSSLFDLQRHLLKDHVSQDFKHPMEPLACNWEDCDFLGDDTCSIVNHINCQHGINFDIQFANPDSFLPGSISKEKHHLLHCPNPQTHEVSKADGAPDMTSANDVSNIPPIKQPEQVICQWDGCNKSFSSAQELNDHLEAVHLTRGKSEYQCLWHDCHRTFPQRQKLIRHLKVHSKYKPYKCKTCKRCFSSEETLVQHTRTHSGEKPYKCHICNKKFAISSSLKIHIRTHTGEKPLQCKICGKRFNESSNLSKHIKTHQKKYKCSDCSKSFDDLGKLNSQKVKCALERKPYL
Experiment: PBM E-score (8-mer binding enrichment) (E-score (-0.5 to 0.5)); higher = stronger / more preferred TF binding
Conditions: protein concentration: 200 nM; construct: GST-full length
Description: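 Universal 'all 10-mer' protein binding microarrays (Agilent AMADID 015681) probed with GST-tagged S. cerevisiae TFs (full-length or DBD) made by in vitro transcription/translation (PURExpress), about 100-200 nM. Bound TF was detected with fluorescent anti-GST. Each ungapped 8-mer (which stands for itself and its reverse complement) is scored by the PBM enrichment score (E-score), a modified Wilcoxon-Mann-Whitney statistic from -0.5 to +0.5, computed with the Universal PBM Analysis Suite. Scale: above 0.35 generally sequence-specific binding.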

Row | Sequence | PBM E-score
1 | CCTCTTCC | -0.127
2 | CGCTTAGC | -0.239
3 | ACGACCCT | 0.348
4 | CCAGAACA | -0.00016
5 | AGGTACTA | 0.29
6 | CCCAAGGA | 0.00233
7 | AAGGTAAA | 0.187
8 | TAACCTTA | 0.39
9 | ACTCTCGG | 0.0208
10 | ACAACCAC | 0.361
11 | CAAAGAGG | 0.0514
12 | CCCAAGGG | 0.326
13 | GGTTAAGA | 0.364
14 | AACCTCGA | 0.367
15 | ATGTAACG | 0.0833
16 | GTGATGTA | 0.013
17 | CAGGCTAG | -0.141
18 | ACACTTCT | -0.0698
19 | GGGTACCA | 0.4
20 | TACAAGTA | 0.0103
21 | AGACAATA | 0.0476
22 | GACCTTAC | 0.13

Row | Sequence | PBM E-score
23 | ATAGGAAC | 0.0152
24 | AGCGTAAC | 0.199
25 | GAGGGTGA | 0.126
26 | CGGTTACG | 0.401
27 | ACCCACCA | 0.177
28 | AATGACCA | 0.334
29 | CCCCACCG | 0.163
30 | GTTACAAC | 0.291
31 | AAAAAGGG | 0.243
32 | CTGATTCA | -0.158
33 | ATGTTAAG | -0.0536
34 | ACCTGTTG | 0.265
35 | AGGGTCCC | 0.32
36 | ACCTTAAT | 0.302
37 | CACACCTA | -0.0992
38 | AACCCGGT | 0.249
39 | AACCCCGA | 0.266
40 | ACGTTAAG | -0.0481
41 | ATATATAA | 0.249
42 | CTTGGCGC | 0.0977
43 | CAATAACG | 0.138
44 | CACCCTAG | 0.353

Row | Sequence | PBM E-score
45 | ACCACTAC | 0.182
46 | ACAAACCC | 0.0973
47 | CAGGTTCG | -0.158
48 | AGAAGTCT | -0.257
49 | CACCCTAA | 0.369
50 | ACGATGGA | 0.00241
51 | AAAAACTT | 0.0552
52 | ACCCCAAG | 0.311
53 | CAAATAAC | 0.322
54 | CGGGCTCA | -0.323
55 | ACTGAATA | -0.0283
56 | AAGTAACT | -0.0363
57 | CTTAACAC | 0.0174
58 | ATGACCGC | 0.302
59 | CGTAACTA | 0.0577
60 | CCCCTAGG | 0.16
61 | CGAACCTA | 0.00467
62 | CCAGGTTC | -0.159
63 | AAGGTACG | 0.0328
64 | AGAAGGTA | 0.286
65 | CGTCCTCA | -0.162
66 | AACTAACT | 0.00107

Row | Sequence | PBM E-score
67 | GGTAACGA | 0.294
68 | AAGGTCGT | 0.334
69 | ACCCAAAA | 0.345
70 | CCGATAGC | -0.225
71 | AAAACCAA | 0.209
72 | AGACGGGC | -0.112
73 | CTGATAAA | 0.121
74 | AATTCGAG | -0.131
75 | GCTGTGGA | -0.0748
76 | TACGAATA | 0.197
77 | AGGTACCA | 0.347
78 | CCGGAGGA | -0.228
79 | AGCAGGGG | -0.0612
80 | TAACCCAA | 0.424
81 | CTCAGCAG | -0.129
82 | ATGGGGTA | 0.326
83 | ACGGTACG | 0.0714
84 | ACCTTGAA | 0.337
85 | CTTATTTA | 0.0152
86 | CCAGGGCA | -0.123
